# Reference: PubChem BioAssay AID540352 (National Center for Advancing Translational Sciences (NCATS), 2011)
# Values joined by “and” are separate entries in the source; they are usually repeats but may differ in a detail not shown here. Identical values can stand only once. Records with an inconclusive call do not appear. Values without a mark were called inactive. Active and inactive are the calls of the source. Calls follow the shape of the dose curve; as a rule, active = well fitted inhibition curve with a large enough effect; inconclusive = small, poorly fitted or top-dose-only effect; inactive = no such curve, though single readings can be large or run the other way.
# Assay: qHTS for Inhibitos of Bacillus subtilis Sfp phosphopantetheinyl transferase (PPTase): Chemistry Optimization Followup in B. Subtilis 168
# Settings: B. subtilis 168 growth, BacTiter-Glo luminescence, 5 h; series mostly up to 114 µM; activity change, negative = inhibition: at the top concentration
# Text: Phosphopantetheinyl transfer is a process essential to cellular viability and maintenance. Cell-permeable and stable compounds acting as PPTase inhibitors are anticipated to be antimicrobial agents in organisms with complimenting genotypes. […] This experiment evaluated a series of test compounds for antimicrobial activity with B. subtilis 168 (genotype: acpS+ and sfp-), a strain that contains a frameshift mutation in the sfp locus and thus requires a functional AcpS gene product for viability. [Mootz HD, 2001] This strain is expected to be sensitized to cell-permeable AcpS inhibitors, and insensitive to Sfp inhibitors. NIH Chemical Genomics Center [NCGC] NIH Molecular Libraries Probe Centers Network [MLPCN] MLPCN Grant: MH083266-01 Assay Submitter (PI): Michael Burkart, University of California, San Diego
# Innoculum preparation. Bacillus subtilis 168 is maintained on lysogeny broth (LB) solidified by the addition of 1.5% w/v agar. Single colonies were used to LB medium (2 mL) and shaken overnight at 30 masculineC. In the morning, this culture (100 ul) was used to seed a fresh LB medium (10 mL) and was shaken at 30 masculineC until the culture OD600 reached 0.5. This culture was diluted 1:100 in fresh LB medium to provide the inoculum below. Bacterial susceptibility. LB medium (2 uL) is dispensed into wells of a sterile white 1536-well plate. Test compounds (23 nL) prepared as serial dilutions in DMSO are added to the plate by pintool transfer. Innoculum (2 uL) is added, the plates are covered with a vented Kalypsys assay lid and incubated at 30 masculineC. After 5 h, Bac-Titer Glo (4 uL; Promega Corp, Madison, WI) is added to the plates. They are incubated 10 minutes at room temperature and then the luminescence detected in a ViewLux multimodal plate reader.
SMILES,Potency,"activity change, negative = inhibition [%]"
Cc1ccnc(NC(=S)N2CCN(c3cc(F)cc(Cl)c3)CC2)c1,5.91 µM (active),
FC(F)(F)c1ccc(N2CCN(C(=S)Nc3ccccn3)CC2)cc1,21 µM (active),
Cc1ccnc(NC(=S)N2CCN(c3cccc(C(F)(F)F)c3)CC2)c1,41.8 µM (active) and 14.8 µM (active) and 16.7 µM (active),
Cc1cc(C)nc(NC(=S)N2CCN(c3ccncc3)CC2)c1,,-18.6
Cc1ccnc(NC(=S)Nc2cccc(C(F)(F)F)c2)c1,16.7 µM (active),
S=C(Nc1cc(Cl)ccn1)N1CCN(c2cc(Cl)cc(Cl)c2)CC1,13.2 µM (active),
Cc1ccnc(NC(=S)N2CCN(c3cccc(N(C)C)c3)CC2)c1,59.1 µM (active),
Cc1ccnc(NC(=S)N2CCC(Nc3cccc(C(F)(F)F)c3)CC2)c1,37.3 µM (active),
OCc1ccnc(NC(=S)N2CCN(c3cccc(C(F)(F)F)c3)CC2)c1,46.9 µM (active),
Cc1ccnc(NC(=S)NC2CN(c3cccc(C(F)(F)F)c3)C2)c1,46.9 µM (active),
FC(F)(F)c1cccc(N2CCN(C(=S)Nc3nccc4ccccc34)CC2)c1,2.35 µM (active),
Cc1ccnc(NC(=S)N2CCN(c3ccc(Cl)cc3Cl)CC2)c1,16.7 µM (active),
Cc1ccnc(NC(=S)N2CCc3ccccc3C2)c1,59.1 µM (active),
Cc1cc(C)nc(NC(=S)N2CCN(c3cc(F)cc(F)c3)CC2)c1,37.3 µM (active),
Cc1ccnc(NC(=S)N2CCN(c3cccc(C(F)(F)F)n3)CC2)c1,16.7 µM (active),
COc1ccnc(NC(=S)N2CCN(c3ncc(C(F)(F)F)cc3Cl)CC2)c1,14.8 µM (active),
S=C(Nc1cc(Cl)ccn1)N1CCN(c2ccc(Cl)cc2Cl)CC1,9.37 µM (active),
COc1cccc(NC(=S)N2CCN(c3ccc(Cl)c(Cl)c3)CC2)n1,,-26.2
Cc1cncc(NC(=S)N2CCN(c3cccc(C(F)(F)F)c3)CC2)c1,,-23.5
Cc1cc(C)nc(Nc2nnc(N3CCN(c4cccc(C(F)(F)F)c4)CC3)s2)c1,,-13.3
Cc1cc(C)nc(NC(=C(C#N)C#N)N2CCN(c3cccc(C(F)(F)F)c3)CC2)c1,37.3 µM (active),
Cc1cc(C)nc(NC(=S)N2CCN(c3ncccc3C#N)CC2)c1,,-10.9
Cc1ccnc(NC(=S)N2CCN(c3cccc(C(F)(F)F)c3)C2)c1,,-10.5
Cc1cc(C)nc(NC(=S)N2CCN(c3nsc4ccccc34)CC2)c1,52.7 µM (active),
